RE007 growth inh = less growth of the S. pombe RE007 Vpr strain. S. pombe RE007 Vpr strain, BacTiter-Glo ATP luminescence, 24 h. Potency, µM (doses to about 92.2 µM), usual class: inhibitors. 360,000 tested, 0.21% active. AID 651644; active = well fitted falling curve with a large enough effect; inconclusive = small, poorly fitted or top-dose-only effect; inactive = no such curve, though single readings can be large or run the other way; note: nearly all actives have a fitted effect of over 50% in size
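Fission yeast RE007 carrying one integrated HIV-1 vpr copy, seeded at OD 0.01 in PMG+AL medium with 23 nL pinned compound. Grown 24 h at 30 degrees; viability read by BacTiter-Glo luminescence after 5 min.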
Giardia FBPA inh = Giardia lamblia aldolase inhibition; A8B2U2; purified Giardia FBPA; Potency, µM (series often up to 59.6 µM), hits mostly inhibitors; 290,000 tested, 0.71% active; AID 2451; note: nearly all actives have a fitted effect of over 55% in size
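40 nM FBPA preincubated 10 min at RT with compound (up to 57.5 uM final), then substrate plus GAPDH/TPI/NAD/arsenate coupling and diaphorase/resazurin added. Fluorescence read after 20 min at RT, 525/598 nm.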
LmPK inh = blocks Leishmania mexicana pyruvate kinase activity; Q27686; purified LmPK, Kinase-Glo ATP luminescence, 1 h; Potency, µM (highest dose often 57.5 µM), usual class: inhibitors; 290,000 tested, 0.37% active; AID 1721
Target sequence (Q27686 whole entry, looked up): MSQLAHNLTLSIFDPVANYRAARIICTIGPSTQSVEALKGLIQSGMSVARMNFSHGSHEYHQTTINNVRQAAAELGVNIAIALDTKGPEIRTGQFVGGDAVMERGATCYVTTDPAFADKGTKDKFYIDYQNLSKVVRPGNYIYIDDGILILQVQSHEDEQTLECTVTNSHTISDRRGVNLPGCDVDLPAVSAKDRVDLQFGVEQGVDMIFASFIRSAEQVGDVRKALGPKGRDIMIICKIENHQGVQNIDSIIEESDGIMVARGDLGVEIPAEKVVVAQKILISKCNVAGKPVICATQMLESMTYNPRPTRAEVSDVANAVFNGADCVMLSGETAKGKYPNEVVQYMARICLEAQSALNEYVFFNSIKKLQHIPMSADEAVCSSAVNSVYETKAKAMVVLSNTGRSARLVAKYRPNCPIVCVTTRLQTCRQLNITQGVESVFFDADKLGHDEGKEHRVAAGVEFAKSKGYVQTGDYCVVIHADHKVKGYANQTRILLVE
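Screened at intermediate enzyme activity to detect both inhibitors and activators: LmPK at 0.1 nM, with a 0.5 nM enzyme column as activation reference. PEP 0.5 mM, ADP 0.1 mM; ATP detected by luminescence after 1 h.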
Shiga inhibitor = inhibitors of Shiga toxin in Vero cells. AID 2315. 290,000 tested, 9.2% active. inhibition, % at 38.7 µM. Vero cells, Shiga toxin protein synthesis inhibition reporter; in the data active = inhibition mostly above about 28%, no sharp cut-off; inactive = mostly below about 43%
Tb PYK inh = T. brucei pyruvate kinase inhibition; Q57TT1; TbPYK enzyme, Kinase-Glo Plus ATP luminescence, 45 min; Potency, µM (doses to about 76.8 µM), most hits filed as inhibitors; 410,000 tested, 0.12% active; note: nearly all actives have a fitted effect of over 50% in size
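Readout: single end-point luminescence (Kinase-Glo Plus, 10 min). Reaction conditions were TbPYK/substrate plus 130 uM ADP, 45 min at RT, pH 7.2 TEA buffer. No-enzyme wells served as controls, and data were normalized before concentration-response fitting.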
Cycloheximide cs = counter-screen hit for Shiga toxin inhibitors, cycloheximide | max response, % | 300,000 tested, 12% active | cell reporter, cycloheximide protein synthesis inhibition counterscreen; in the data active = max response mostly above about 13%, no sharp cut-off; inactive = mostly below about 14%; note: read at 38.3 µM for the half of the compounds with a filed dose
Hits are given with their value; – = inactive; ? = inconclusive; · = no result given; + = active, no number. This is one part of a sample in which hits are shown more often than they occur. Unless noted, calls come from the whole dose curve; as a rule, active = well fitted curve in the direction sought with a large enough effect; inconclusive = small, poorly fitted or top-dose-only effect, or another doubt; inactive = no such curve, though single readings can be large; an effect the other way counts as inactive or inconclusive.

SMILES	RE007 growth inh	Giardia FBPA inh	LmPK inh	Shiga inhibitor	Tb PYK inh	Cycloheximide cs
O=C(N[C@@H]1CC[C@@H](CCNC(=O)C2CCOCC2)O[C@@H]1CO)c1ccncc1	–	·	·	·	·	·
Cc1ccc(C2=N/C(=C/N3CCOCC3)C(=O)O2)cc1	–	–	–	68.2	–	49.6
COc1ccc(NC(=O)c2cc(S(=O)(=O)N3CCc4ccccc43)cn2C)cc1	–	–	–	28	–	14
CN(C)C(=O)c1cc(-c2ccccc2)no1	–	–	–	53	–	22
CCOC(=O)c1sc(NNC(=O)c2ccc(F)cc2)nc1C	–	–	–	56	–	22
CC1=C(CC(=O)c2ccc(Cl)cc2)C(=O)c2ccccc2C1=O	–	–	–	61	–	27
O=C1NC2(CCCCC2)N=C1c1ccc(Br)cc1	–	–	–	–	–	15
CC(=Nc1ccc(Br)cc1)c1sc2ccccc2c1O	–	–	–	111.5	–	59.6
CC[C@H](C)[C@H](NC(=O)[C@H](CCCNC(=N)N)NC(=O)[C@@H]1CCCN1C(=O)[C@H](Cc1ccccc1)NC(=O)[C@H](Cc1cnc[nH]1)NC(=O)[C@H](CCCNC(=N)N)NC(=O)[C@@H](NC(=O)[C@H](C)NC(=O)[C@H](CCC(=O)O)NC(=O)[C@H](CC(N)=O)NC(=O)[C@@H](N)CCCCN)C(C)C)C(=O)N[C@@H](Cc1c[nH]c2ccccc12)C(=O)N[C@@H](CC(C)C)C(=O)O	·	–	·	–	·	–
Cc1ccc(CCNC(=O)C2CCN(S(=O)(=O)c3ccc4c(c3)NC(=O)C(C)S4)CC2)cc1 (configuration not stated)	–	–	–	–	–	–
COc1ccc(C(=O)C2CCCN(C(=O)c3cc(C)nc(C)n3)C2)cc1OC (configuration not stated)	–	–	–	50.4	–	–
O=C(O)CN1CCc2ccccc2C1	–	–	–	–	–	–
COc1cc(C(=O)O/N=C2/C=CC(=O)C(C)=C2C)cc(OC)c1OC	–	4µM	–	–	–	–
COC(=O)c1ccc2nc(-c3ccc(C)cc3)c(Cc3cccc(Cl)c3)n2c1	–	·	·	·	–	·
CN(C(=O)COC(=O)c1ccc2c(c1)OCCO2)C1CCCCC1	–	·	·	·	–	·
COc1ccc(N2CCN(C(=O)CSc3nnc(C4CC4)n3C3CC3)CC2)cc1	–	·	·	·	–	·
COc1ccc(CNC(=O)CC23CC4CC(CC(C4)C2)C3)cc1	–	–	–	–	–	–
O=C(Nc1ccc(S(=O)(=O)NC2=NCCCCC2)cc1)C1COc2ccccc2O1 (configuration not stated)	–	–	–	–	–	–
CCOc1ccc(-c2nc(C#N)c(NCc3ccco3)o2)cc1	–	–	–	46	–	23
CCOC(=O)C1CCN(C(=O)c2cc(COc3ccc(OC)c4ccccc34)on2)CC1	–	?	–	82	–	43
CC1=CC(=C2C(=O)c3ccccc3C2=O)C=C(C)O1	–	–	–	–	–	11.3
NS(=O)(=O)c1ccc(Nc2nc(-c3ccc(O)cc3O)cs2)cc1	–	–	–	–	–	–
O=C(NCC1CCCO1)c1ccccc1-c1nc(-c2ccccc2)no1 (configuration not stated)	–	–	–	112	–	35
Cc1ccc2c(c1)cc1c(=O)n(CC(=O)NC3CCCCC3)nc(C)n12	·	·	·	·	–	·
Cn1c(NCCCO)nc2c1c(=O)n(Cc1cccc(F)c1)c(=O)n2C	·	·	·	·	–	·
SMILES	RE007 growth inh	Giardia FBPA inh	LmPK inh	Shiga inhibitor	Tb PYK inh	Cycloheximide cs
Cn1cccc1C(=O)OCc1ccc(C(C)(C)C)cc1	–	–	–	98	–	32
O=C(O)c1ncc(-c2ccccc2)cn1	–	–	–	–	–	–
Cc1cc2c(cc1S(=O)(=O)Nc1ccc(OC(F)(F)F)cc1)OCC(=O)N2	–	·	–	–	–	–
COc1ccc(Nc2nc(N)nc(CN3CCOCC3)n2)cc1	–	–	–	–	–	–
COC(=O)C(CC(=O)c1ccccc1)CC(=O)c1ccccc1	–	–	–	43	–	17
COc1ccc(OC)c(C(=O)Nc2ccc3[nH]ccc3c2)c1	–	·	·	·	–	·
CN1CCN(C(=O)/C=C/c2ccccc2)CC1	–	–	–	–	–	–
CCc1nnc(NC(=O)C=C(C)C)s1	–	–	–	39.3	–	32.2
COc1ccc2nc(SCC(=O)NCc3ccc(F)cc3)[nH]c2c1	–	·	–	–	–	–
Cc1ccc(OCC(=O)Nc2sc3c(c2C#N)CCC3)cc1	–	–	–	122	–	53
O=C(CSc1nnc2c(n1)[nH]c1ccccc12)OCc1ccccc1	–	–	–	–	–	–
O=[N+]([O-])CC(=Nc1ccc(Cl)cc1)N/N=C\c1oc(O)c2ccccc12	–	–	–	–	–	21
Cc1cc(NC(=O)COC(=O)c2n[nH]c3ccccc23)no1	–	–	–	–	–	19.6
Cc1cccc(NC(=O)CCCN2C(=O)C3CC=CCC3C2=O)c1 (configuration not stated)	–	–	–	–	–	–
CCOC(=O)c1ccc(NC(=S)Nc2ccc(C)cc2)cc1	–	–	–	–	–	–
COc1ccc(NC(=O)CSc2nccn2Cc2ccc(F)cc2)cc1	–	·	–	–	–	–
O=C(c1cc2ccccc2o1)c1nc2c(n1O)CCCCC2	?	–	–	83	–	47
CC(=C1C(=O)c2ccccc2C1=O)N1CCN(c2ccc(F)cc2)CC1	–	–	–	33	–	14
Cc1noc(C)c1COc1ccccc1C(=O)N(C)CC(=O)Nc1ccc(F)c(F)c1F	–	·	·	·	–	·
Cc1ccnc(NC(=O)C23CC4CC(CC(C4)C2)C3)c1	?	–	–	–	–	12
CC(=O)Nc1ccc(C=NNC(=O)C2CC2)cc1	–	·	·	·	–	·
CCN(CC)C(=O)c1ccc(C(=O)c2ccccc2)cc1	–	–	–	–	–	32
COc1cc(/C=N/Nc2ccc(Cl)c(C(=O)O)c2)ccc1OCC(=O)N1C(C)CCCC1C (configuration not stated)	–	–	–	59	–	–
O=C(CN1C(=O)COc2ccc(S(=O)(=O)N3CCOCC3)cc21)NCc1ccc(F)cc1	·	·	·	·	–	·
CCN1CCN(C(=O)/C(C#N)=C/c2ccc(OC(F)F)cc2)CC1	–	–	–	–	–	–
SMILES	RE007 growth inh	Giardia FBPA inh	LmPK inh	Shiga inhibitor	Tb PYK inh	Cycloheximide cs
CC(OC(=O)c1ccc(S(=O)(=O)NCc2ccco2)cc1)C(=O)Nc1ccc(Cl)cn1 (configuration not stated)	–	–	–	68	–	38
Nc1nnc(/C=C/c2ccccc2)s1	–	–	–	37	–	44
CCCC1OC2CC3C4CCC5=CC(=O)C=CC5(C)C4C(O)CC3(C)[C@]2(C(=O)CO)O1 (some centres not stated)	·	–	·	·	·	·
Cc1cccc(-n2c(Cn3nc(C)c([N+](=O)[O-])c3C)n[nH]c2=S)c1	–	–	–	–	–	–
Cc1cnc(NC(=O)c2cc3c(C)nn(-c4ccccc4)c3s2)s1	–	–	–	–	–	–
CCN(CC)C(=O)Cn1cc(/C=C2\C(=O)NC(=O)N(c3ccccc3F)C2=O)c2ccccc21	–	–	–	–	–	8.5
